Among the data in PubChem BioAssay are log fold change Tl+ flux values, retold here.

Common to all, as to assay: BK channel mutant inhibitors and activators – cell-based, U2OS BacMam, thallium flux, beta subunits, selectivity assay, profiling panel (AID 1259406);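 also: initial slope of Thallos dye fluorescence rise after thallium is added; log ratio against the mean of 0.3% DMSO vehicle wells on the same plate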
One experiment concerns F380Y. To be noted: U2OS BacMam BK variants, at 30 µM.
The next experiment deals with F380Y/beta1. As to conditions: U2OS BacMam BK variants, at 30 µM.
The subject of another experiment is F380Y/beta2Delta. To be noted: U2OS BacMam BK variants, at 30 µM.
A further experiment has as its system F380Y/beta4. As to conditions: U2OS BacMam BK variants, at 30 µM.
In experiment [1] the target is Calcium-activated potassium channel subunit alpha-1 (Homo sapiens) + Leucine-rich repeat-containing protein 26 (Homo sapiens) (UniProt Q12791+Q2I0M4). As to conditions: U2OS BacMam BK variants, F380Y/Slo1WT/gamma1, at 30 µM.
For another experiment, the system named is R275C. As to conditions: U2OS BacMam BK variants, at 30 µM.
For the next experiment, the system named is R275C/beta1. To be noted: U2OS BacMam BK variants, at 30 µM.
The subject of another experiment is R275C/beta2Delta. To be noted: U2OS BacMam BK variants, at 30 µM.
The next experiment relates to R275C/beta4. As to conditions: U2OS BacMam BK variants, at 30 µM.
For a further experiment, the system named is R275C/Slo1WT/beta2. To be noted: U2OS BacMam BK variants, at 30 µM.

A number with no mark means an inactive call. Active and inactive are the calls of the source.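 The calls were made as follows: active = thallium flux through the channel raised or lowered by more than 3 SD from vehicle-only wells, actives on both sides; inactive = the rest.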

Sequence of Calcium-activated potassium channel subunit alpha-1 (Homo sapiens) + Leucine-rich repeat-containing protein 26 (Homo sapiens) (Q2I0M4 whole entry, looked up, one chain of several): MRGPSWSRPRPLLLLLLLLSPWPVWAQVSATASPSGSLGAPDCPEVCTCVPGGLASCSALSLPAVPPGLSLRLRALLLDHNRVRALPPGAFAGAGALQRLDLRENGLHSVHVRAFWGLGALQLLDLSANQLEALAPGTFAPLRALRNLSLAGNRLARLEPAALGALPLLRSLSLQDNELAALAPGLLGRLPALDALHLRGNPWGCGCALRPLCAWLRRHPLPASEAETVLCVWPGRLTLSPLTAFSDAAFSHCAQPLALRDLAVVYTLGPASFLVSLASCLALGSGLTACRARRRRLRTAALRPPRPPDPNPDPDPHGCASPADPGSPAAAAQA

In the case of `Cc1nc(-c2ccc(S(=O)(=O)N3CCCN(c4ccc(C(F)(F)F)cn4)CC3)s2)cs1`, the log fold change Tl+ flux in the experiment on F380Y was 0.00624; with F380Y/beta1, -0.00592; with F380Y/beta2Delta it was -0.0273; in the experiment on F380Y/beta4, -0.105 (active); in experiment [1] it was 0.00148; with R275C, -0.0736. The log fold change Tl+ flux is -0.0131 with R275C/beta1, -0.0332 in the experiment with R275C/beta2Delta, -0.00508 in the experiment with R275C/beta4 and 0.0123 with R275C/Slo1WT/beta2.

Turning to `O=C(CSCc1csc2ccccc12)NCc1ccc2c(c1)OCO2`, the log fold change Tl+ flux in the experiment on F380Y is -0.00508; with F380Y/beta1, -0.0221; with F380Y/beta2Delta it was -0.0281; with F380Y/beta4, -0.0396; in experiment [1] it was -0.13 (active); in the experiment with R275C, -0.0377. In addition, the log fold change Tl+ flux in the experiment with R275C/beta1 is -0.0155; in the experiment on R275C/beta2Delta it was -0.0321; in the experiment on R275C/beta4 it was -0.0151; in the experiment with R275C/Slo1WT/beta2 it was -0.0571.

As for `COC(=O)C(C#N)=C1NC(C)=NC(SC)=C1C#N`, the log fold change Tl+ flux was -0.0152 with F380Y; 0.03 with F380Y/beta1; -0.00376 in the experiment on F380Y/beta2Delta; 0.021 in the experiment with F380Y/beta4; 0.0176 in [1]; -0.014 in the experiment on R275C. Besides, the log fold change Tl+ flux in the experiment on R275C/beta1 was -0.0163; in the experiment on R275C/beta2Delta, -0.0169; in the experiment on R275C/beta4 it was -0.0352; in the experiment on R275C/Slo1WT/beta2, 0.0253.

For the compound `Cc1ccc(S(=O)(=O)c2ncsc2SCc2ccc(Cl)cc2Cl)cc1`, the log fold change Tl+ flux in the experiment with F380Y was 0.0356; with F380Y/beta1, -0.0176; in the experiment on F380Y/beta2Delta, 0.0366; with F380Y/beta4, -0.0184; in [1], 0.00897; in the experiment on R275C it was -0.00241. Moreover, the log fold change Tl+ flux is 0.0419 with R275C/beta1, -0.0166 in the experiment with R275C/beta2Delta, -0.0112 in the experiment on R275C/beta4 and -0.00155 in the experiment on R275C/Slo1WT/beta2.

Take `O=C(CNc1cc(C(F)(F)F)cc(C(F)(F)F)c1)c1ccc(Cl)cc1`: the log fold change Tl+ flux was -0.0386 in the experiment with F380Y; 0.0507 with F380Y/beta1; -0.00515 in the experiment with F380Y/beta2Delta; -0.0229 in the experiment on F380Y/beta4; -0.0851 in experiment [1]; 0.0058 in the experiment with R275C. Moreover, the log fold change Tl+ flux in the experiment on R275C/beta1 is 0.0119; with R275C/beta2Delta, 0.000503; in the experiment on R275C/beta4 it was 0.0102; in the experiment with R275C/Slo1WT/beta2, 0.0351.

Regarding `O=C(NC1CCSC1)c1ccccc1NS(=O)(=O)c1ccccc1` (stereo not given), the log fold change Tl+ flux with F380Y is -0.000365; in the experiment with F380Y/beta1, -0.00386; in the experiment on F380Y/beta2Delta it was -0.00638; with F380Y/beta4, 0.00736; in experiment [1], -0.0334; in the experiment on R275C, -0.153 (active). The log fold change Tl+ flux is -0.151 (active) with R275C/beta1, -0.158 (active) in the experiment with R275C/beta2Delta, -0.0828 (active) in the experiment on R275C/beta4 and -0.0155 with R275C/Slo1WT/beta2.

For the compound `NS(=O)(=O)c1cccc(NC(=O)c2cccnc2Oc2ccccc2)c1`, the log fold change Tl+ flux in the experiment with F380Y was -0.000714; in the experiment with F380Y/beta1, 0.008; in the experiment with F380Y/beta2Delta, 0.0103; with F380Y/beta4, -0.015; in experiment [1], -0.0607; in the experiment with R275C, -0.0268. The log fold change Tl+ flux in the experiment on R275C/beta1 is -0.0191; in the experiment on R275C/beta2Delta, 0.01; in the experiment with R275C/beta4, 0.00433; with R275C/Slo1WT/beta2, -0.0182.

In the case of `O=C(c1ncoc1-c1ccccc1)N(Cc1ccccn1)Cc1ccccn1`, the log fold change Tl+ flux in the experiment with F380Y is 0.0015; in the experiment on F380Y/beta1, 0.0293; with F380Y/beta2Delta, -0.0298; in the experiment on F380Y/beta4, 0.051; in [1], -0.0237; in the experiment with R275C, -0.0056. The log fold change Tl+ flux in the experiment with R275C/beta1 is 0.0298; in the experiment on R275C/beta2Delta, 0.0379; in the experiment with R275C/beta4, 0.0394; with R275C/Slo1WT/beta2 it was 0.033.

Regarding `CCOC(=O)c1ccc(OCC#Cc2ccc(C(F)(F)F)cn2)cc1`, the log fold change Tl+ flux is -0.0256 with F380Y; -0.0209 in the experiment on F380Y/beta1; -0.0279 in the experiment with F380Y/beta2Delta; -0.0657 in the experiment on F380Y/beta4; -0.0262 in experiment [1]; -0.0775 with R275C. Besides, the log fold change Tl+ flux with R275C/beta1 was -0.0424; with R275C/beta2Delta it was -0.0497; in the experiment with R275C/beta4, -0.0346; with R275C/Slo1WT/beta2, -0.0412.

Take `C#Cc1cccc(NS(=O)(=O)c2ccc(Cl)c(Cl)c2)c1`: the log fold change Tl+ flux in the experiment on F380Y was 0.107 (active); in the experiment on F380Y/beta1 it was 0.533 (active); with F380Y/beta2Delta it was 0.116 (active); with F380Y/beta4 it was 0.222 (active); in [1], 0.182 (active); in the experiment with R275C, -0.0107. Further, the log fold change Tl+ flux is 0.291 (active) with R275C/beta1, 0.158 (active) with R275C/beta2Delta, 0.196 (active) in the experiment on R275C/beta4 and -0.0633 in the experiment on R275C/Slo1WT/beta2.

For the compound `CSc1nnc(SCC(=O)c2ccc3c(c2)OCCO3)s1`, the log fold change Tl+ flux is -0.00388 with F380Y; -0.019 in the experiment on F380Y/beta1; -0.0362 in the experiment with F380Y/beta2Delta; -0.049 with F380Y/beta4; -0.0346 in experiment [1]; -0.06 in the experiment with R275C. Further, the log fold change Tl+ flux is -0.119 (active) in the experiment on R275C/beta1, -0.146 (active) in the experiment on R275C/beta2Delta, -0.0816 (active) in the experiment with R275C/beta4 and -0.0418 in the experiment on R275C/Slo1WT/beta2.

As for `COC(=O)C(C#N)=CN(C)C`, the log fold change Tl+ flux in the experiment on F380Y is 0.0153; in the experiment with F380Y/beta1, 0.000638; with F380Y/beta2Delta, 0.00933; in the experiment with F380Y/beta4, 0.0217; in experiment [1], -0.0293; in the experiment with R275C, 0.0113. Further, the log fold change Tl+ flux was 0.0127 in the experiment with R275C/beta1, 0.0244 in the experiment with R275C/beta2Delta, -0.00979 with R275C/beta4 and -0.0171 with R275C/Slo1WT/beta2.

Regarding `O=C1NC2CC2N1C(=O)OCc1ccccc1` (stereo not given), the log fold change Tl+ flux in the experiment on F380Y is 0.0285; in the experiment with F380Y/beta1, -0.00537; in the experiment on F380Y/beta2Delta it was 0.0281; in the experiment on F380Y/beta4, 0.054; in experiment [1], -0.0415; in the experiment with R275C, 0.00866. The log fold change Tl+ flux in the experiment with R275C/beta1 was 0.00489; in the experiment on R275C/beta2Delta, 0.0219; in the experiment on R275C/beta4, -0.029; in the experiment on R275C/Slo1WT/beta2, -0.0313.
